High-throughput results as filed in PubChem.
These entries were drawn from the full list.
SARS PLpro yeast: SARS-CoV PLP inhibition in yeast | S. cerevisiae expressing SARS-CoV PLpro, growth rescue | Potency, µM (titrated, usually from 32.9 µM), for the others: at the top dose activity, positive = growth rescue, actives largely listed as activators | 330,000 tested, 0.19% active | AID 485353; calls by dose curve; also: 0% is about no effect; nearly all actives have a fitted effect of over 55% in size
NS1 inh: blocks influenza NS1 protein function; AID 2326; Potency, µM (top dose mostly 46.1 µM), for the others: top-dose activity, positive = more growth; 270,000 tested, 0.4% active; calls by dose curve; also: actives are rising curves; nearly all actives have a fitted effect of over 50% in size
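In this qHTS, NS1 from influenza A is expressed in budding yeast, where it slows growth. Cells are switched from glucose to 2% galactose medium (pH 6.0, -URA), treated with compound, and growth recovery is read at OD600.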
Pf growth 96h: inhibits malaria parasite growth, 96 h; P. falciparum luciferase reporter growth, 96 h; Potency, µM (highest dose often 28.7 µM), for inactives: at the highest dose activity change, negative = inhibition, hits mostly inhibitors; 320,000 tested, 6.9% active; also: % is scaled to controls: 0 for no effect and ±100 for the full control effect
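Erythrocytes infected with luciferase-expressing P. falciparum were dispensed at 2% hematocrit and 0.05% parasitemia (final), then incubated with compounds 96 hours at 37 C in 5% CO2. Luminescence after detection reagent addition reported growth.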
Pf growth 48h: inhibits P. falciparum growth in the first generation, 48 h. P. falciparum luciferase growth in erythrocytes, 48 h. Potency, µM (highest dose often 28.7 µM), for the others: top-dose activity change, negative = inhibition, actives largely listed as inhibitors. 310,000 tested, 5.9% active. AID 504832; also: % is scaled to controls: 0 for no effect and ±100 for the full control effect
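Compounds are pin-transferred into medium, infected erythrocytes (2% hematocrit, 0.1% parasitemia final) are added, and plates sit one parasite generation at 37 C in 5% CO2. Detection reagent is then added and luminescence measured.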
* = called active by the depositor; u = inconclusive; x = no result given. Unless noted, calls follow the shape of the dose curve; as a rule, active = well fitted inhibition curve with a large enough effect; inconclusive = small, poorly fitted or top-dose-only effect, or another doubt; inactive = no such curve, though single readings can be large or run the other way. Potency is read from the fitted curve at half-maximal effect.

SMILES	SARS PLpro yeast	NS1 inh	Pf growth 96h	Pf growth 48h
Cc1cc(C)n(CC(=O)Nc2ccc3c(c2)OCO3)c(=O)c1C#N	0%	x	-4%	17%
Nc1nc(N)nc(-c2ccc(Oc3ccccc3)cc2)n1	-39%	-169%	-5%	x
CNC(=O)Cn1nc(C)c(S(=O)(=O)N2CCOCC2)c1C	2%	x	x	x
COc1ccc(CCN=Cc2c(C)[nH]n(-c3ccc([N+](=O)[O-])cc3)c2=O)cc1OC	4%	x	-78%	-2%
CNC(=O)COc1coc(CN2CCN(c3ccccc3OC)CC2)cc1=O	0%	-14%	u	7%
